Reference: PubChem BioAssay AID2289 (National Center for Advancing Translational Sciences (NCATS), 2010)
The campaign covered roughly 340,000 compounds. About 3,300 (0.97%) were called active. Not shown: some 9% with an inconclusive outcome. Calls follow the shape of the dose curve; as a rule, active = well fitted inhibition curve with a large enough effect; inconclusive = small, poorly fitted or top-dose-only effect, or effect the other way; inactive = flat fitted curve, though single readings scatter. This is one part of the list.

experiment: qHTS Assay for Modulators of miRNAs and/or Inhibitors of miR-21; settings: HeLa miR-21-FLuc reporter, luciferase luminescence, 48 h; actives lower the signal; also: nearly all actives have a fitted effect of over 55% in size
Procedure, shortened: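 HeLa cells stably expressing CMV-driven firefly luciferase with a downstream miR-21 binding sequence, endogenously expressing miR-21, were treated with titrations (up to about 40uM final) for 48 hours at 37 degree Celsius. Luciferase luminescence was read after lysis.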
Potency is read from the fitted curve at half-maximal effect.

Potency, active:
COc1ccc(-c2cnc3ccccc3n2)cc1NC(=O)CNC(=O)c1ccccc1 6.56 µM, CCOC(=O)c1ccc2c(c1)NCc1cccc(OC)c1O2 3.29 µM, CCN(CC)c1ccc(/C=N/N2CCOCC2)c(O)c1 2.93 µM, Cc1cccc(NC(=O)Nc2cc(C)cc(C)n2)c1 0.736 µM, COc1cccc(NC(=S)Nc2cc(C)cc(C)n2)c1 4.65 µM, Cc1ccc(NC(=O)Nc2cccc(C)n2)cc1 2.07 µM, CSc1ccc(NC(=O)Nc2cc(C)ccn2)cc1 0.104 µM, Cc1cc(C)nc(NC(=O)/C=C/c2ccccc2Cl)c1 2.07 µM, CC(NC(=O)c1ccccc1NC(=O)c1ccco1)C(=O)O (stereo not drawn) 6.56 µM, COc1ccc(-c2csc(N)n2)cc1F 9.27 µM, Nc1nc(-c2ccc3ccccc3c2)cs1 1.65 µM, COc1ccc(-c2cn3cccc(C)c3n2)cc1F 0.927 µM, CN(C)/C=N/c1nc(-c2ccc3ccccc3c2)cs1 1.31 µM, CCOC(=O)c1ccc(OS(=O)(=O)c2ccccc2)c(OC)c1 1.31 µM, COc1ccccc1NC(=S)N/N=C/c1ccc(O)cc1 0.736 µM, COc1ccc(/C=C/C(=O)Nc2ccccc2)cc1OC 4.14 µM, COc1ccc(NC(=O)/C=C/c2ccccc2)cn1 1.65 µM, COc1cc(/C=N/NC(=O)Nc2ccccc2)ccc1OC(C)=O 8.26 µM, CCN(CC)c1ccc(/C=N/NC(=O)Nc2ccccc2)cc1 4.14 µM, Cc1cccc(/C(N)=N/OC(=O)c2ccc(F)cc2)c1 4.65 µM, COc1ccc(/C=C/C(=O)O/N=C(\N)c2ccccc2)cc1OC 5.85 µM, CCCCCC(=O)N/N=C/c1ccc(N(C)C)cc1 13.1 µM, COc1ccc(C(=O)O/N=C(\N)c2cccc(C)c2)cc1OC 8.26 µM, O=C(/C=C/c1ccccc1)Nc1cccnc1Cl 1.85 µM, COc1ccc2c(c1)CC/C2=N\OC(=O)c1cccc(C)c1 4.14 µM, CC(=O)Oc1ccc(/C=N/NC(=S)Nc2ccccc2)cc1 0.656 µM, Cc1ccccc1/C(N)=N/OC(=O)/C=C/c1ccccc1 5.21 µM, COc1ccc(C(=O)O/N=C(\N)c2ccccc2)cc1OC 2.07 µM, C=CCn1cccc(C(=O)Nc2ccc(N(C)C)cc2)c1=O 4.65 µM, Clc1cccc(-c2cc3nc4c(c(NCc5ccco5)n3n2)CCCC4)c1 2.93 µM, Cc1cccc(CSc2ccc(-c3cccs3)nn2)c1 7.36 µM, c1ccc(CSc2ccc(-c3cccs3)nn2)cc1 2.93 µM, c1ccc(CSc2ccc(-c3cccnc3)nn2)cc1 6.56 µM, Fc1cccc(CSc2ccc(-c3cccs3)nn2)c1 4.14 µM, CCOc1ccc(Nc2cc(C)c3ccccc3n2)cc1 18.5 µM, COc1ccc(Nc2nc(C)c3ccccc3n2)cc1 3.29 µM, Cc1cc(Nc2ccccc2)nc2cc(O)ccc12 13.1 µM, COc1ccc(Nc2cc(C)c3ccccc3n2)cc1 5.85 µM, O=[N+]([O-])c1nn(-c2ccc3c(c2)OCCO3)n(O)c1=NCc1ccc(F)cc1 1.17 µM, Cc1ccc(CN=c2c([N+](=O)[O-])nn(-c3ccc4c(c3)OCCO4)n2O)cc1 1.31 µM, COc1ccc(-n2nc([N+](=O)[O-])c(=NCc3cccnc3)n2O)cc1 2.33 µM, COc1ccc(-n2nc([N+](=O)[O-])c(=NCc3ccc4c(c3)OCO4)n2O)cc1 1.65 µM, CCOC(=O)c1sc(NC(=O)c2sccc2C)cc1C 0.369 µM, CCOC(=O)c1sc(NC(=O)C2CCC2)cc1C 4.65 µM, CCOC(=O)c1sc(NC(=O)c2ccccc2)cc1C 0.521 µM, COc1ccc2[nH]c(=O)c(CNc3ccccc3C)cc2c1 7.36 µM, O=C(N=Nc1c(O)n(Cc2ccccc2)c2ccccc12)c1ccc(O)cc1 6.56 µM, O=C(CSCc1ccccc1)Nc1cccc(F)c1 13.1 µM, O=C(CSCc1c(F)cccc1F)Nc1ccccc1 5.85 µM, Cc1ccc(NC(=O)CSCc2ccc(F)cc2)cc1 6.56 µM, O=C(CSCc1ccccc1)Nc1ccc(F)c(F)c1 14.7 µM, NC(=O)c1cccnc1Nc1cccc([N+](=O)[O-])c1 6.56 µM, O=C(NCCc1ccccc1F)c1cccc2cccnc12 3.29 µM, Cc1ccc(Nc2ncccc2C(N)=O)cc1 1.65 µM, Cc1ccc(NC(=O)c2cccc3cccnc23)cc1 3.69 µM, Cc1cc(Cl)ccc1Nc1ncccc1C(N)=O 2.07 µM, Cc1ccc(Nc2ncccc2C(N)=O)cc1[N+](=O)[O-] 3.29 µM, c1ccc(Nc2nnc(-c3cccc4ccccc34)o2)cc1 1.85 µM, COc1ccc(-c2noc(-c3ccccc3Cl)n2)cc1OC 1.47 µM, Cn1cc(Cl)c(C(=O)N/N=C/c2ccc3c4c(cccc24)CC3)n1 1.65 µM, Clc1ccc(-c2nc(-c3cnccn3)no2)cc1 0.521 µM, NNc1ccc(Cl)c(C(=O)O)c1 6.56 µM, O=C(c1ccc(F)cc1)N1CCC(c2ccccc2)C1 (stereo not drawn) 7.36 µM, O=C(Cc1ccc(Cl)cc1)c1ccc(O)cc1 5.21 µM, CC1CCN(c2nc3ccc(C(=O)NCCCN4CCCCC4)cc3s2)CC1 0.0927 µM, Cc1[nH]c2ccccc2c1N=Nc1cccc(C(=O)O)c1 1.85 µM, CC(=O)Nc1ccc(/C=N/Nc2nc3ccccc3s2)cc1 0.185 µM, O=C(COc1ccc(Br)cc1Br)NC(=S)Nc1cccc(CO)c1 1.65 µM, CC(C)c1ccc(NC(=O)C(c2ccccc2)N2CC(=O)Nc3ccccc32)cc1 (stereo not drawn) 13.1 µM, C/C(=N\NC(=O)c1nn(C)c(C)c1Br)c1cccc(NC(=O)c2ccc(F)cc2)c1 1.85 µM, O=C(NC(=S)Nc1ccc2c(c1)OCCO2)c1cccc(Br)c1 3.69 µM, COc1ccccc1C(=O)OCc1cc(=O)n2c(C)csc2n1 10.4 µM, Cc1ccc2cc(NC(=O)c3ccccc3C)ccc2n1 5.85 µM, CC(=O)c1sc(NC(=O)c2ccc(C)c(C)c2)nc1C 0.585 µM, O=c1[nH]c(COc2ccc(Br)cc2Cl)nc2ccccc12 2.61 µM, COC(=O)c1sc(-c2cccs2)cc1N 8.26 µM, Cc1ccc(-n2nc3cc(C)c(NC(=S)NC(=O)/C=C/c4ccco4)cc3n2)cc1 3.69 µM, COC(=O)c1ccc(COc2ccc(C)c(C)c2)o1 14.7 µM, CCOc1ccc(N=C/C=C/c2ccccc2)c(O)c1 3.29 µM, Nn1c(COc2ccc(Cl)cc2)nc2ccccc2c1=O 7.36 µM, COCc1ccc(C(=O)N(C)CC2CCCN(CCc3ccc(OC)cc3)C2)o1 (stereo not drawn) 11.7 µM, Cc1cccc2cc(/C=N/Nc3ccc(C(=O)O)cc3)c(Cl)nc12 0.521 µM, O=C(/C=C/c1ccccc1[N+](=O)[O-])Nc1cccnc1 7.36 µM, CC1(C)C=Cc2cc3ccc(=O)oc3cc2O1 13.1 µM, C=CCNC(=O)c1cc(-c2ccccc2O)on1 16.5 µM, COC(=O)c1c(-c2cccnc2)csc1NC(=O)c1cc(C)on1 2.07 µM, Cc1nc2c(-c3ccccc3)c(C)nn2c(N)c1-c1ccccc1 1.85 µM, CSc1ccccc1C(=O)Nc1ccc2c(c1)CCC2 7.36 µM, O=C(Nc1ccc(N=Nc2ccccc2)cc1)c1ccccc1Cl 1.04 µM, O=C(CSCc1ccccc1)N=Nc1c(O)[nH]c2ccccc12 16.5 µM, COc1ccc(NC(=O)CSc2ccccc2)c([N+](=O)[O-])c1 7.36 µM, COc1ccccc1CC(=O)NCc1csc(-c2cccs2)n1 6.56 µM, O=C1CCn2nc(-c3ccc(Cl)cc3)cc2N1 6.56 µM, CSc1ccccc1NC(=O)c1cccc(S(=O)(=O)N2CCN(C)CC2)c1 14.7 µM, O=C(O)c1ccc(/C=N/Nc2cccc(C(F)(F)F)c2)cc1 7.36 µM, CN(c1ccccc1)c1ccc(/C=N/N2CCOCC2)cc1 1.47 µM, O/N=C/c1ccnc(SCc2ccccc2)n1 10.4 µM, COc1cc2ccccc2cc1C(=O)Nc1ccccc1C 3.29 µM, COc1ccc(NC(=O)n2ncc3cc(Cl)ccc32)cc1OC 8.26 µM, Cc1c(-c2ccccc2)[nH]n2c(=O)c3c(nc12)CCCC3 2.93 µM, COc1ccccc1NC(=O)c1csc2c1CCC(C)C2 (stereo not drawn) 5.85 µM, Cc1ccc2oc(C(=O)N(C)Cc3ccon3)c(C)c2c1 4.14 µM, Cc1snc(SCC(=O)c2ccc(F)cc2)c1C#N 4.65 µM, CCn1c(O)c(/C=C2\C=Nc3ccccc32)sc1=Nc1ccccc1 7.36 µM, C#CCNC(=O)/C=C/c1ccc(OC)cc1 13.1 µM, CCCCOC(=O)c1sc2nc(C)cc(C)c2c1N 5.85 µM, COc1ccc(Nc2nc(N)nc(CSC(=S)N3CCOCC3)n2)cc1 16.5 µM, C/C(=N\NC(=O)c1nn(C)c(C)c1Br)c1cccc(NC(=O)c2ccoc2C)c1 3.69 µM
